Assay outcomes deposited in PubChem BioAssay by Broad Institute.
The entries come from a sample that favours hits as a whole.
IDE exosite FP: displaces the probe from the exo-site of human IDE; P14735; purified IDE, FL-6b probe fluorescence polarization; stronger effect = lower value; z-score at 20 µM; 17,000 compounds, 6.3% hits;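 active = z-score of -3 or lower, meaning strong loss of probe binding signal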;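 note: His-tagged human IDE residues 42-1019 made in E. coli with 30 nM FL-6b probe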
Target sequence (P14735 42-1019 limits assumed): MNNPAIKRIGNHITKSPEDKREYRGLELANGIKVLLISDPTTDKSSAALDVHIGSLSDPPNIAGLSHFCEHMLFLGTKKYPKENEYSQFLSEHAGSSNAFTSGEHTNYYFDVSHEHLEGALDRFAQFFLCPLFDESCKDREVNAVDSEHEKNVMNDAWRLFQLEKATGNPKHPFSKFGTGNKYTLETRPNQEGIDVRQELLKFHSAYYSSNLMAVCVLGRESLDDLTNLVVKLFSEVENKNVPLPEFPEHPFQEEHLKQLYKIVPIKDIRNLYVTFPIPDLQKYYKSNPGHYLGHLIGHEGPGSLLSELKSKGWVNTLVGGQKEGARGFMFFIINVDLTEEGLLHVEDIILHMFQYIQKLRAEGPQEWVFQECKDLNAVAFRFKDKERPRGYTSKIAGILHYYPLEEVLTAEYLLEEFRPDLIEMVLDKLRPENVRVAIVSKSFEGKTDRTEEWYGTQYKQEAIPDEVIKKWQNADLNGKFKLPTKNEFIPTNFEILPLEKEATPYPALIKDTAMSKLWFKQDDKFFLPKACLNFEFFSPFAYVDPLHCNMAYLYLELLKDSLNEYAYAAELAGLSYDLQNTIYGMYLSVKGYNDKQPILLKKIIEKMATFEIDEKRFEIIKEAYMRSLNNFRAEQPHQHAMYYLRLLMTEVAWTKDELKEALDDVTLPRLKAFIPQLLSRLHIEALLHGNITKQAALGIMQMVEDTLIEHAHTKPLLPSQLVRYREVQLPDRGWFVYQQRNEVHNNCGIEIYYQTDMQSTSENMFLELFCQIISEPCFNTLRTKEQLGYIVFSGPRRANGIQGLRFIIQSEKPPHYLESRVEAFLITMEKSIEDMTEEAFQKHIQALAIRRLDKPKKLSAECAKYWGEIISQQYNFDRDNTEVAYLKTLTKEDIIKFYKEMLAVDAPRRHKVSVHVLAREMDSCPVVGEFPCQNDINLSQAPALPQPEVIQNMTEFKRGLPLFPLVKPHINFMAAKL
Of the large screens only hits and unclear results are named; the others gave an inactive call; ! = a repeat was not active.

O=C(Nc1ccccc1)N1CC(=O)N2[C@H](C1)[C@H](c1ccc(C#Cc3cccnc3)cc1)[C@@H]2CO	none
COc1ccc(-c2ccc(C3[C@@H]4CN(S(=O)(=O)c5ccccc5C)C[C@H]3N4)cc2)cc1 (some centres not stated)	none
CN(C)C(=O)c1cccc(-c2ccc([C@H]3[C@H]4CN(C(=O)C5CCCCC5)CC(=O)N4[C@H]3CO)cc2)c1	none
CCCC#Cc1ccc([C@H]2[C@H](CO)N3CCCCN(S(=O)(=O)c4ccccc4C)C[C@@H]23)cc1	none
CCC(=O)N1CCCCN2[C@H](CO)[C@@H](c3ccc(C#Cc4ccccc4F)cc3)[C@@H]2C1	IDE exosite FP -5.78
O=C(C1CCCC1)N1CC(=O)N2[C@H](CO)[C@H](c3ccc(-c4ccccc4F)cc3)[C@@H]2C1	IDE exosite FP -3.64
O=C(Nc1ccc2c(c1)OCO2)N1[C@@H]2CNC[C@H]1C2c1ccc(-c2cccnc2)cc1 (some centres not stated)	none
O=C(c1cccnc1)N1CCCCN2[C@H](CO)[C@@H](c3ccc(C#Cc4ccccn4)cc3)[C@@H]2C1	none
O=C(c1ccc2c(c1)OCO2)N1C[C@H]2[C@@H](c3ccccc31)[C@H](CO)N2Cc1cccnc1	none
C/C=C/c1ccc([C@@H]2[C@@H](CO)N3C(=O)CN(C(=O)c4cnccn4)C[C@H]23)cc1	none
O=C(c1ccc2c(c1)OCO2)N1C[C@@H]2N[C@H](C1)C2c1ccc(/C=C/c2ccccc2)cc1 (some centres not stated)	none
O=C(c1cnccn1)N1CC(=O)N2[C@@H](CO)[C@H](c3ccc(C#CCc4ccccc4)cc3)[C@@H]2C1	none
COCC(=O)N1CCCCN2[C@@H](CO)[C@H](c3ccc(C#Cc4cccnc4)cc3)[C@@H]2C1	IDE exosite FP -6.3
O=C(C[C@@H]1CC[C@@H](NC(=O)Nc2ccc(C(F)(F)F)cc2)[C@@H](CO)O1)NCc1cccc(F)c1	none
O=C(Nc1ccc(F)cc1)N1CC(=O)N2[C@@H](CO)[C@H](c3ccc(-c4ccccc4)cc3)[C@@H]2C1	none
CCCNC(=O)N1CC(=O)N2[C@H](C1)[C@@H](c1ccc(-c3ccc(C)cc3)cc1)[C@@H]2CO	none
COCC(=O)N1[C@@H](C#N)[C@@H](c2ccc(C#Cc3ccccc3F)cc2)[C@@H]1CO	none
CC(=O)N(C)C[C@H]1[C@H](c2ccc(-c3ccccc3)cc2)[C@@H](CO)N1C(=O)C1CC1	none
N#C[C@@H]1N[C@H](CO)[C@H]1c1ccc(C2=CCCC2)cc1	none
COCC(=O)N1CC(=O)N2[C@H](C1)[C@H](c1ccc(C#Cc3cccnc3)cc1)[C@@H]2CO	none
O=C(c1cccnc1)N1CCCCN2[C@H](CO)[C@@H](c3ccc(C#Cc4ccccn4)cc3)[C@H]2C1	IDE exosite FP -4.68
N#C[C@@H]1[C@H](c2ccccc2-c2cccc(F)c2)[C@H](CO)N1C(=O)C1CC1	none
Cc1ccc(NC(=O)Nc2ccc3c(c2)C(=O)N(C)[C@@H]2CC[C@@H](CC(=O)NCC(F)(F)F)O[C@H]2CO3)cc1	none
O=C(CC1CC1)N1CC(=O)N2[C@@H](CO)[C@H](c3ccc(C#Cc4ccc(F)cc4)cc3)[C@@H]2C1	none
O=C(C1CCCC1)N1CC(=O)N2[C@H](C1)[C@H](c1ccc(C#CC3CCCC3)cc1)[C@@H]2CO	none
O=C(Nc1ccccc1)N1CCCCN2[C@@H](CO)[C@H](c3ccc(C#Cc4ccccc4)cc3)[C@@H]2C1	none
N#C[C@H]1[C@@H](c2ccccc2)[C@@H](CO)N1S(=O)(=O)Cc1ccccc1	none
Cc1ccccc1-c1ccc([C@H]2[C@H]3CN(C(=O)Nc4ccc(F)cc4)CC(=O)N3[C@H]2CO)cc1	IDE exosite FP -7
CCc1cnc(N2[C@H](C#N)[C@H](c3ccc(C#CC(C)C)cc3)[C@H]2CO)s1	none
O=C(NC[C@H]1[C@H](c2ccccc2)[C@@H](CO)N1Cc1cccnc1)c1ccccn1	none
C[C@H](O)C#Cc1ccc([C@H]2[C@@H](CO)N3CCCCN(C(=O)c4cccc(F)c4)C[C@@H]23)cc1	none
C/C=C/c1ccc([C@H]2[C@H](CO)N(C(C)=O)[C@H]2CN(C)S(C)(=O)=O)cc1	none
CN(C)CC(=O)N1[C@@H](C#N)[C@@H](c2ccccc2-c2ccc(C(=O)N(C)C)cc2)[C@@H]1CO	none
CCCNC(=O)N1CC(=O)N2[C@H](CO)[C@@H](c3ccc(-c4cccc(C)c4)cc3)[C@@H]2C1	IDE exosite FP -22
C[C@H](CO)N1C[C@H](C)[C@@H](CN(C)C(=O)NC2CCCC2)Oc2cc(-c3cncnc3)ccc2S1(=O)=O	none
COc1ccccc1-c1ccc(C2[C@H]3CNC[C@@H]2N3C(=O)Nc2ccccc2F)cc1 (some centres not stated)	IDE exosite FP -10.7
O=C(Nc1ccc(F)cc1)N1CC(=O)N2[C@H](CO)[C@H](c3ccc(-c4ccccc4)cc3)[C@H]2C1	IDE exosite FP -5.5
CC(C)C#Cc1ccc([C@H]2[C@@H](CO)N3CCCCN(C(=O)NC(C)C)C[C@@H]23)cc1	none
COCC(=O)N1[C@H](C#N)[C@@H](c2ccccc2-c2ccccc2F)[C@@H]1CO	none
COc1cccc(-c2ccc(C3[C@H]4CNC[C@@H]3N4C(=O)Nc3ccccc3OC)cc2)c1 (some centres not stated)	IDE exosite FP -3.87
Cc1cccc(S(=O)(=O)N2CCCCN3[C@H](CO)[C@H](c4ccc(C#CC(C)C)cc4)[C@@H]3C2)c1	none
CCC(=O)N(CC)C[C@@H]1[C@@H](c2ccc(-c3cccnc3)cc2)[C@H](CO)N1C(C)=O	none
O=C(Nc1ccc(F)cc1)N1CC(=O)N2[C@H](CO)[C@@H](c3ccc(-c4ccccc4)cc3)[C@H]2C1	none
CN(C)CC(=O)N1[C@@H](C#N)[C@H](c2ccccc2-c2cccc(C(=O)N(C)C)c2)[C@@H]1CO	none
COc1ccc(-c2ccc([C@@H]3[C@@H](CO)N4C(=O)CN(C(=O)C5CCC5)C[C@@H]34)cc2)cc1	none
CCC(=O)N1CC(=O)N2[C@H](C1)[C@@H](c1ccc(C#Cc3cccc(F)c3)cc1)[C@@H]2CO	none
C/C=C/c1ccc([C@H]2[C@H](CO)N3C(=O)CN(C(=O)c4ccncc4)C[C@@H]23)cc1	none
Cc1cccc(-c2ccc([C@@H]3[C@H]4CN(C(=O)NC5CCCCC5)CC(=O)N4[C@H]3CO)cc2)c1	IDE exosite FP -16
COCC(=O)N1[C@H](C#N)[C@H](c2ccc(-c3cccc(F)c3)cc2)[C@@H]1CO	none
CCCNC(=O)N1[C@H](CO)[C@@H](c2ccc(C3=CCCC3)cc2)[C@@H]1CN(C)C(C)=O	none
CCS(=O)(=O)Nc1ccc2c(c1)C(=O)N(C)[C@@H]1CC[C@H](CC(=O)NC3CCCCC3)O[C@@H]1CO2	none
O=C(Nc1cccc(F)c1)N1CC(=O)N2[C@H](CO)[C@H](c3ccc(-c4ccccc4F)cc3)[C@@H]2C1	none
COCC(=O)N1CC(=O)N2[C@H](CO)[C@H](c3ccc(Br)cc3)[C@@H]2C1	none
CCCC#Cc1ccc([C@H]2[C@@H](CO)N3C(=O)CN(C(=O)Nc4cccc(F)c4)C[C@H]23)cc1	none
CN(C)C(=O)c1cccc(-c2ccc(C3[C@H]4CNC[C@@H]3N4Cc3cc(F)ccc3F)cc2)c1 (some centres not stated)	none
CCS(=O)(=O)N1CC(=O)N2[C@H](C1)[C@H](c1ccc(C#Cc3cccc(F)c3)cc1)[C@@H]2CO	IDE exosite FP -5.4
O=C(CN1CCOCC1)N1C[C@@H]2N[C@H](C1)C2c1ccc(-c2ccccc2)cc1 (some centres not stated)	none
